Test [1] concerns the target Cellular tumor antigen p53 (Homo sapiens) (UniProt P04637). Kind of test: Primary qHTS for small molecule compounds that upregulate eGFP-tagged delta133p53alpha (in N-terminal) cells. (AID 2060322).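 For activation: cells pre-induced with doxycycline then dosed without doxycycline; series mostly up to about 56 µM; 0% = DMSO vehicle and 100% = reference activator.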 Note: nearly all actives have a fitted effect of over 75% in size. Note: potency is the fitted concentration of half-maximal effect. The following applies: NCI-H358 eGFP-delta133p53alpha fluorescence, 24 h; activation: hits give high values. In short, it runs like this:
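NCI-H358 cells pre-induced 24 h with 10 ng/ml doxycycline for eGFP-delta133p53alpha, plated dox-free and exposed 24 h at 37C to titrated compounds. Fixed, Hoechst-stained; gated GFP peak intensity by laser scanning cytometry, normalized to DMSO (0%) and 57.5 uM 5-azacytidine (100%).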
(In general: Quantitative high-throughput screening tests each substance at several concentrations.)

Test [2] concerns the target Aldehyde dehydrogenase, mitochondrial (Homo sapiens) (UniProt P05091). Kind of test: qHTS for Inhibitors of the Aldehyde Dehydrogenase Family (ALDH2) Primary screen (AID 2061308).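 Note: plate controls were vehicle for no effect and reference inhibitor for full effect; nearly all actives have a fitted effect of over 55% in size.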
For test [3], the target named is Retinaldehyde dehydrogenase 3 (Homo sapiens) (UniProt P47895). Kind of test: qHTS for Inhibitors of the Aldehyde Dehydrogenase Family (ALDH1A3) Primary screen (AID 2061315).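 Note: plate controls were DMSO vehicle for no effect and reference inhibitor for full effect.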

Molecules are shown by their SMILES. Results filed as inconclusive are left out. Values without a mark were called inactive. Calls of active or inactive are those of the source. Calls come from the whole dose curve; as a rule, active = well fitted curve in the direction sought with a large enough effect; inconclusive = small, poorly fitted or top-dose-only effect, or another doubt; inactive = no such curve, though single readings can be large; an effect the other way counts as inactive or inconclusive.

Sequence of Cellular tumor antigen p53 (Homo sapiens) (P04637 whole entry, looked up): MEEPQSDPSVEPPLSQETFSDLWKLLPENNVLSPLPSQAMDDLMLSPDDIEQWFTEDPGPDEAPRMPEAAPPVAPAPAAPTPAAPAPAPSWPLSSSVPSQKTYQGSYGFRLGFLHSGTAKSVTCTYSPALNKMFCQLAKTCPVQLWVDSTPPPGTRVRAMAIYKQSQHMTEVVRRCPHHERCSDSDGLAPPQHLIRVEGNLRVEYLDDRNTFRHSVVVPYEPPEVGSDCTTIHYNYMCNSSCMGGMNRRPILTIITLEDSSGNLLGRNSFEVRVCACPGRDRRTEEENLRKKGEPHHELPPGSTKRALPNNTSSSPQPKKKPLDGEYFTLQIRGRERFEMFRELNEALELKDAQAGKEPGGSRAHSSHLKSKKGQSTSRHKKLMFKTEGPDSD

For the compound `C=C1C(O)CC2C(C(=O)O)=COC(O[C@@H]3O[C@H](COC(=O)c4ccc(O)cc4)[C@@H](O)[C@H](O)[C@H]3O)C12` (stereo not given in full), in test [1], the activation was -6.11%. In addition, the Potency entry in test [2] and in test [3] was “inactive” each time.
As to `C[C@@H]1[C@H]2[C@H](O[C@@H]3O[C@H](CO)[C@@H](O)[C@H](O)[C@H]3O)OC=C(C(=O)O)[C@H]2C[C@@H]1OC(=O)/C=C/c1ccc(O)cc1`, in test [1], the activation is 18.8%. In addition, the Potency result in test [2] and in test [3] was “inactive” in each case.
Turning to `CC1(C)CC[C@]2(C(=O)OC3OC(CO)C(O)C(O)C3O)CC[C@]3(C)C(=CCC4[C@@]5(C)C[C@@H](O)[C@H](OC6OC(C(=O)O)C(O)C(O)C6O)C(C)(C)C5CC[C@]43C)[C@@H]2C1` (stereo not given in full), the activation in test [1] was -2.29%. The Potency entry in test [2] and in test [3] was “inactive” each time.
For the compound `CC12CC(O)C(O)C=C1c1cc(O)cc(O)c1C(=O)O2` (stereo not given), the activation in test [1] is -7.63%. In addition, the Potency entry in test [2] and in test [3] was “inactive” in each case.
For the compound `COc1c(O)cc2c(c1O)C(=O)O[C@H](C)[C@H]2O`, the activation in test [1] is -14.5%. Further, the Potency result in test [2] and in test [3] was “inactive” throughout.
On to `CC(=O)OC1(C)CC(O)C2(O)C=COC(OC3OC(CO)C(O)C(O)C3O)C12` (stereo not given), for which the activation in test [1] was -16.8%. The Potency result in test [2] and in test [3] was “inactive” throughout.
Consider `CC(=O)NC(C(=O)OC1CCC(C)(C)C2CC=C3C(=O)OCC3C12C)C(C)C` (stereo not given), for which the activation in test [1] was 9.16%. Besides, the Potency result in test [2] and in test [3] was “inactive” throughout.
For `CCNC(=O)Nc1ccc(-c2nc3c(c(N4CCOC[C@@H]4C)n2)CCN(c2ncccn2)C3)cc1`, the activation in test [1] is -14.3%. In addition, the Potency entry in test [2] and in test [3] was “inactive” each time.
With `C=CC[N+]1([C@H]2C[C@H]3[C@@H]4CC[C@H]5C[C@H](OC(C)=O)[C@@H](N6CCCCC6)C[C@]5(C)[C@H]4CC[C@]3(C)[C@H]2OC(=O)CC)CCCCC1`, in test [1], the activation was -3.67%. Further, the Potency entry in test [2] and in test [3] was “inactive” in each case.
With `C=C1CC[C@@H]2[C@](C)(CO[C@@H]3O[C@H](CO)[C@@H](O)[C@H](O)[C@H]3O)[C@H](O)CC[C@@]2(C)[C@@H]1C/C=C1/C(=O)OC[C@H]1O`, the activation in test [1] was -8.93%. The Potency result in test [2] and in test [3] was “inactive” each time.
On to `O=C(Nc1ccn[nH]1)c1c(F)cccc1F`, for which, in test [1], the activation was 12.3%. Also, the Potency result in test [2] and in test [3] was “inactive” in each case.
With `COC(=O)C[C@H]1[C@]2(C)C3=C(C)[C@H](c4ccoc4)C[C@H]3O[C@@H]2[C@H](O)C2[C@](C)(C(=O)OC)C=CC(=O)[C@@]21C` (stereo not given in full), the activation in test [1] is 2.29%. Further, the Potency result in test [2] and in test [3] was “inactive” throughout.
With `CCC(C)C(=O)OC12C(OC(C)=O)C(C)C3(O)C(C=C(CO)CC4(O)C(=O)C(C)=CC43)C1C2(C)C` (stereo not given), the activation in test [1] is -19.1%. Moreover, the Potency entry in test [2] and in test [3] was “inactive” each time.
For the compound `CCCCn1ccc(N2CCC(c3ccccc3)CC2)c(Cl)c1=O`, the activation in test [1] was -2.33%. The Potency result in test [2] and in test [3] was “inactive” throughout.
As for `CCCCS(=O)(=O)Nc1ncnc(OCCOc2ncc(Br)cn2)c1-c1ccc(Br)cc1`, in test [1], the activation was -20.3%. Further, the Potency entry in test [2] and in test [3] was “inactive” each time.
As to `COC(=O)CC(O)CC(O)/C=C/c1c(C)ccc2c1C(OC(C)=O)CC(C)C2` (stereo not given), the activation in test [1] is -0.763%. The Potency result in test [2] and in test [3] was “inactive” each time.
For `CC[C@H]1OC(=O)[C@H](C)[C@@H](OC2C[C@@](C)(OC)[C@@H](O)[C@H](C)O2)[C@H](C)[C@@H](OC2O[C@H](C)C[C@H](NC)[C@H]2O)[C@](C)(O)C[C@@H](C)CN(C)[C@H](C)[C@@H](O)[C@]1(C)O` (stereo not given in full), the activation in test [1] is 4.33%. For the same compound, the Potency result in test [2] and in test [3] was “inactive” in each case.
Regarding `CN(C)C/C=C/C(=O)Nc1cc2c(Nc3ccc(F)c(Cl)c3)ncnc2cc1OC1CCOC1` (stereo not given), the Potency in test [1] was 7.57 µM (active). For the same compound, the Potency entry in test [2] and in test [3] was “inactive” in each case.
As for `C=C1CC/C=C(/C(=O)O)CCC2C1CC2(C)C` (stereo not given), the activation in test [1] was -4.58%. Besides, the Potency result in test [2] and in test [3] was “inactive” in each case.
`COC(=O)C1=C2Nc3ccccc3C23CCN2CCCC(C(C)O)(C1)C23` (stereo not given): the activation in test [1] was 18.8%. In addition, the Potency result in test [2] and in test [3] was “inactive” throughout.
Turning to `COc1ccc(OC2OC(CO[C@@H]3O[C@@H](C)[C@H](O)[C@@H](O)[C@H]3O)C(O)C(O)C2O)cc1OC` (stereo not given in full), the activation in test [1] was 8.4%. Further, the Potency entry in test [2] and in test [3] was “inactive” in each case.
Turning to `C=C(C)C(=O)OC1CC2(C)OC(=CC2=O)C(=C)CC2OC(=O)C(=C)C12` (stereo not given), in test [1], the Potency is 4.67 µM (active). The Potency entry in test [2] and in test [3] was “inactive” in each case.
As to `C#CCOc1ccc2c(c1)c(-c1ccc(C(C)C)cc1)nc(=O)n2C(C)C`, the activation in test [1] was -0.893%. Moreover, the Potency result in test [2] and in test [3] was “inactive” in each case.
Take `COc1c2c(c(C)c3c1C(=O)OC3)O[C@@]1(C)CCC3(C(C)(C)O)OC(=O)CC[C@]3(C)[C@H]1C2` (stereo not given in full): the activation in test [1] is 4.58%. The Potency entry in test [2] and in test [3] was “inactive” each time.
With `CC(=O)O[C@H]1[C@H](C)[C@@H](O)[C@H]2[C@@H]1C=C(C(=O)O)[C@H]1C[C@@H]3[C@H]([C@H]21)[C@H]1C(=O)O[C@@H]2CC[C@@]3(C)O[C@]1(O)[C@@H]2C`, the activation in test [1] was -11.5%. The Potency entry in test [2] and in test [3] was “inactive” in each case.

These data come from PubChem BioAssay (NCATS).
